Molecules are shown by their SMILES. Screen size: about 360,000 compounds; about 3,900 (1.1%) were called active.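 The calls were made as follows: active = mean replicate inhibition score of at least 50 and every replicate individually at or above 50; inconclusive = only one of the two criteria met; inactive = mean below 50 and not all replicates reaching 50.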 What follows is part of a selection rich in actives, with near analogues and random picks from the rest.

By inhibition is commonly meant the change of the read-out against control, counted positive when it falls.

A short description of this experiment: blockers of JRFL envelope-mediated fusion – HeLa-JRFL effector, CEM21 target cells, luciferase, primary screen (AID 651610).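 Also: 0% = plate neutral controls and 100% = maraviroc near 300 nM.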 Conditions: HeLa-JRFL Env/CEM21 cell fusion, active compounds read high; at 16.7 µM unless noted.
With `CCC(=O)N(C)C[C@@H]1Oc2ncc(C3=CCCC3)cc2C(=O)N([C@H](C)CO)C[C@@H]1C`, the inhibition is 0.169% (inactive).

Consider `c1ccc(-c2cnc(CN3CCN(c4ccccc4)CC3)o2)cc1`, for which the inhibition was 3.52% [at 12.3 µM] (inactive).

On to `Cc1ccc(OCC(=O)N2CCN(C(=O)c3cccnc3)CC2)cc1`, for which the inhibition is -3.51% [at 12.3 µM] (inactive).

As to `CN(C(=O)CC(NC(=O)c1ccccc1)(c1ccccc1)c1ccccc1)c1ccccc1`, the inhibition is 68.6% [at 12.3 µM] (active).

Consider `C#CC(C)(C)NC(=O)CSc1nc2c(c(=O)n(C)c(=O)n2C)n1CCCC`, for which the inhibition was -13.9% [at 12.3 µM] (inactive).

For `COc1cccc(C(=O)Nc2ccc3c(c2)C(=O)N(C)[C@@H]2CC[C@H](CC(=O)NCCCN4CCOCC4)O[C@H]2CO3)c1`, the inhibition was -4.21% (inactive).

As to `C[C@@H]1CN([C@@H](C)CO)C(=O)c2cc(C#CC3CCCCC3)cnc2O[C@H]1CN(C)C(=O)Cc1ccccn1`, the inhibition is -1.78% (inactive).

On to `CN(C)C(=O)c1cccc(-c2cnc3sc(NCc4ccc5c(c4)OCO5)nn23)c1`, for which the inhibition was 68.4% [at 12.3 µM] (active).

Regarding `C[C@@H]1CN([C@@H](C)CO)C(=O)Cc2cc(NS(=O)(=O)c3ccc(Cl)cc3)ccc2O[C@H]1CN(C)Cc1ccc(C(F)(F)F)cc1`, the inhibition is 77.5% (active).

In the case of `COc1ccc(C(CNC(=O)COc2ccc([N+](=O)[O-])cc2)N2CCCCC2)cc1` (stereo not given), the inhibition was 1.73% [at 12.3 µM] (inactive).

Take `COc1ccccc1C(=O)NC(CCSC)C(=O)N1CCN(C/C=C/c2ccccc2)CC1` (stereo not given): the inhibition is 75.2% [at 12.3 µM] (active).

Turning to `CCCC#Cc1ccc([C@@H]2[C@@H](C#N)N(C(=O)C3CC3)[C@H]2CO)cc1`, the inhibition was -1.11% (inactive).

On to `CO[C@@H]1CN(C)C(=O)c2cc(NC(=O)c3ccc(F)cc3)ccc2OC[C@H](C)N(C(=O)CN(C)C)C[C@H]1C`, for which the inhibition was 6.25% (inactive).

As to `O=C1/C(=C\c2ccc([N+](=O)[O-])cc2)CS(=O)(=O)C/C1=C/c1ccc([N+](=O)[O-])cc1`, the inhibition is 85.4% [at 12.3 µM] (active).

`C[C@H]1CN([C@@H](C)CO)C(=O)c2cccc(NC(=O)Nc3ccc(C(F)(F)F)cc3)c2O[C@H]1CN(C)S(=O)(=O)c1ccccc1`: the inhibition is 69.3% (active).

For `CNC[C@H]1Oc2ncc(-c3ccccc3F)cc2C(=O)N([C@H](C)CO)C[C@H]1C`, the inhibition was 10.5% (inactive).

`C[C@H]1CN([C@@H](C)CO)C(=O)Cc2cc(NC(=O)NC3CCCCC3)ccc2O[C@H]1CN(C)S(=O)(=O)c1cccs1`: the inhibition was 56.2% (active).

For the compound `C/C=C/c1ccc2c(c1)O[C@H](CN(C)C(=O)C1CCCCC1)[C@@H](C)CN([C@@H](C)CO)S2(=O)=O`, the inhibition was 8.29% (inactive).

In the case of `CCC(=O)N(C)C(c1ccccc1Cl)c1nnnn1-c1c(C)cccc1C` (stereo not given), the inhibition is 68.5% [at 12.3 µM] (active).

Regarding `COc1ccc(NC(=O)Nc2ccc3c(c2)C(=O)N([C@@H](C)CO)C[C@@H](C)[C@H](CN(C)C(=O)NC(C)C)OCCCC[C@H](C)O3)cc1`, the inhibition is 11.6% (inactive).

Consider `CC(C)OCCCNc1nc2c(c(=O)n(Cc3ccccc3F)c(=O)n2C)n1C`, for which the inhibition was 4.04% [at 12.3 µM] (inactive).

On to `CN(C)C(=O)C[C@@H]1CC[C@H](NC(=O)NC2CCCC2)[C@H](CO)O1`, for which the inhibition was 2.96% (inactive).

Consider `CO[C@H]1CN(C)C(=O)c2ccc(NC(=O)C3CC3)cc2OC[C@@H](C)N(C(=O)c2ccccn2)C[C@@H]1C`, for which the inhibition is 3.53% (inactive).

In the case of `COc1ccc(NC(=O)Nc2ccc3c(c2)C(=O)N([C@H](C)CO)C[C@@H](C)[C@@H](CN(C)C(=O)NC(C)C)OCCCC[C@H](C)O3)cc1`, the inhibition was -15.9% (inactive).

Consider `Cc1ccc(-c2nc3ccc(Cl)cn3c2Cc2ccccc2)cc1`, for which the inhibition is -27% [at 12.3 µM] (inactive).

On to `C[C@@H]1CCCCO[C@@H](CN(C)CC2CC2)[C@H](C)CN([C@H](C)CO)C(=O)c2cc(NC(=O)C3CCCCC3)ccc2O1`, for which the inhibition is -2.41% (inactive).

In the case of `C[C@@H]1CCCCO[C@@H](CN(C)C(=O)CCC(F)(F)F)[C@H](C)CN([C@@H](C)CO)C(=O)c2cc(NC(=O)CCCN(C)C)ccc2O1`, the inhibition is -15.3% (inactive).

As for `C[C@@H]1CN([C@H](C)CO)C(=O)c2cc(NC(=O)c3ccncc3)ccc2O[C@H]1CN(C)Cc1ccc(Oc2ccccc2)cc1`, the inhibition was -5.1% (inactive).

Turning to `CCCCNC(=O)N(O)C1N(/N=C/c2ccccc2O)C(=S)SC1(C)C` (stereo not given), the inhibition is 89.7% [at 12.3 µM] (active).

Take `CNc1nc(Nc2ccc(C)c(Cl)c2)nc(N)c1[N+](=O)[O-]`: the inhibition is 17.7% [at 12.3 µM] (inactive).

Regarding `CNC[C@@H]1Oc2c(NC(=O)C3CCOCC3)cccc2C(=O)N([C@@H](C)CO)C[C@H]1C`, the inhibition was -14.2% (inactive).

For `NC(c1ccccc1)c1csc(NC(=O)Nc2cccc(C(F)(F)F)c2)n1` (stereo not given), the inhibition is 39.2% [at 12.3 µM] (inactive).

On to `COC(=O)[C@]12C[C@H](CC(=O)NCCCCc3ccccc3)C(=O)N(Cc3ccc4c(c3)OCO4)C1=C[C@H](C(C)(C)C)O[C@@H]2C`, for which the inhibition is -19.5% [at 12.3 µM] (inactive).

As for `Cc1ccc(C(c2nnnn2CS(=O)(=O)c2ccc(C)cc2)N2CCC(C)CC2)cc1` (stereo not given), the inhibition was 53.3% [at 12.3 µM] (inactive).

`CO[C@@H]1CN(C)C(=O)c2cc(NS(=O)(=O)c3ccccc3)ccc2OC[C@@H](C)N(C(=O)NC(C)C)C[C@@H]1C`: the inhibition is 3.87% (inactive).

As to `O=C(C[C@@H]1CC[C@@H]2[C@H](COC[C@H](O)CN2Cc2ccc(F)cc2)O1)NCc1ccncn1`, the inhibition was -13.2% (inactive).

For the compound `C[C@H]1CN([C@@H](C)CO)S(=O)(=O)c2ccc(Br)cc2O[C@H]1CN(C)Cc1ccccn1`, the inhibition was 16.3% (inactive).

With `C[C@@H]1CN([C@H](C)CO)C(=O)c2cc(NC(=O)Nc3ccccc3)ccc2O[C@H]1CN(C)S(=O)(=O)c1ccc(F)cc1`, the inhibition was -5.96% (inactive).

On to `CO[C@H]1CN(C)C(=O)c2cc(NS(=O)(=O)c3ccccc3)ccc2OC[C@H](C)N(C(=O)NC(C)C)C[C@@H]1C`, for which the inhibition is -19% (inactive).

Consider `C/C=C/c1cnc2c(c1)C(=O)N([C@@H](C)CO)C[C@H](C)[C@@H](CN(C)C(=O)C1CC1)O2`, for which the inhibition is 10.3% (inactive).

On to `C[C@@H]1CCCCO[C@@H](CN(C)Cc2ccncc2)[C@H](C)CN([C@@H](C)CO)C(=O)c2cc(NS(=O)(=O)c3ccccc3)ccc2O1`, for which the inhibition is 18.8% (inactive).

On to `O=C(COC(=O)c1ccc(Cl)nc1)NCc1cccs1`, for which the inhibition was 13.8% [at 12.3 µM] (inactive).

Turning to `CC(C)NC(=O)N(C)C[C@H]1Oc2ncc(C#CC3CCCCC3)cc2C(=O)N([C@H](C)CO)C[C@@H]1C`, the inhibition is 5.6% (inactive).

Turning to `C/C=C/c1ccccc1[C@@H]1[C@@H](C#N)N(c2nc(CC)cs2)[C@@H]1CO`, the inhibition was -1.66% (inactive).

In the case of `C[C@@H]1CN([C@H](C)CO)C(=O)Cc2cc(NC(=O)Cn3cnnn3)ccc2O[C@H]1CN(C)Cc1ccc(C(F)(F)F)cc1`, the inhibition was 3.54% (inactive).

Consider `Cc1ccc(C(=O)NC23CC4CC(CC(C4)C2)C3)c(Cl)c1`, for which the inhibition is -0.699% [at 12.3 µM] (inactive).

As for `C[C@@H]1CCCCO[C@@H](CN(C)Cc2ccc3c(c2)OCO3)[C@@H](C)CN([C@@H](C)CO)C(=O)c2cc(NC(=O)C3CCCCC3)ccc2O1`, the inhibition is -19.5% (inactive).

`CC(C)NC(=O)N(C)C[C@@H]1Oc2ncc(C#Cc3ccncc3)cc2C(=O)N([C@@H](C)CO)C[C@@H]1C`: the inhibition is -8.31% (inactive).

For the compound `COc1ccc(-c2cnc3c(c2)C(=O)N([C@H](C)CO)C[C@H](C)[C@H](CN(C)S(=O)(=O)c2ccccc2)O3)cc1`, the inhibition is 11.4% (inactive).

As for `CCCCn1c(SCC(=O)N2CCOCC2)nc2c1c(=O)n(C)c(=O)n2C`, the inhibition was -4.99% [at 12.3 µM] (inactive).

`CC1(C)OC(=O)C2=C(CC(CCc3ccccc3)OC2c2ccc(Cl)cc2)O1` (stereo not given): the inhibition is -17.2% [at 12.3 µM] (inactive).

`CO[C@@H]1CC[C@@H]2CCOc3ccc(C#N)cc3C(=O)N(C)[C@H](C)C(=O)N(C)C[C@@H]1O2`: the inhibition is 14.7% (inactive).

As to `COCC(=O)N1C[C@@H](C)[C@H](OC)CN(C)C(=O)c2ccc(NC(=O)c3ccc(F)cc3)cc2OC[C@H]1C`, the inhibition is 19.1% (inactive).

Consider `C[C@H](CO)N1C[C@H](C)[C@H](CN(C)C(=O)c2ccncc2)OCc2ccccc2-c2c(n(C)c3ccccc23)C1=O`, for which the inhibition is 59.8% (active).

For the compound `Cc1noc(C)c1S(=O)(=O)Nc1ccc2c(c1)C(=O)N([C@H](C)CO)C[C@@H](C)[C@@H](CN(C)S(=O)(=O)c1ccc(Cl)cc1)O2`, the inhibition is -6.25% (inactive).

As for `CC(NCc1ccccc1OC1CCCC1)c1ccccc1` (stereo not given), the inhibition is 62.5% [at 12.3 µM] (active).

Regarding `CCCNC(=O)N(C)C[C@H]1Oc2ncc(C#Cc3ccncc3)cc2C(=O)N([C@@H](C)CO)C[C@@H]1C`, the inhibition was 0.597% (inactive).

For the compound `C[C@@H]1CN([C@H](C)CO)C(=O)c2cccc(NS(=O)(=O)c3ccc(Cl)cc3)c2O[C@@H]1CN(C)Cc1ccc(Cl)c(Cl)c1`, the inhibition is 74.9% (active).

As to `COCC#Cc1ccc2c(c1)O[C@H](CN(C)C(=O)C1CCOCC1)[C@@H](C)CN([C@@H](C)CO)S2(=O)=O`, the inhibition was -8.26% (inactive).

Regarding `CCOC(=O)C1=C(c2ccc(OC)cc2)C(=O)c2ccccc2C1=O`, the inhibition was 74.3% [at 12.3 µM] (active).

`COc1ccc2c3c(n(C)c2c1)[C@H](CO)N(C(=O)NC(C)C)CC31CCN(C(=O)NC(C)C)CC1`: the inhibition was 25.2% (inactive).

As to `CO[C@@H]1CN(C)C(=O)c2cc(NS(=O)(=O)c3ccc(C)cc3)ccc2OC[C@H](C)N(C(=O)NC(C)C)C[C@@H]1C`, the inhibition was 64.3% (active).

With `C=CC1=CCN(S(=O)(=O)C(C)(C)C)[C@@H]1CCO`, the inhibition was 21.3% [at 12.3 µM] (inactive).

Turning to `CCOC(=O)C1CCCN(C(=O)c2cc(-c3cccs3)oc2C)CC1` (stereo not given), the inhibition was 29.9% [at 12.3 µM] (inactive).

As to `COc1ccc(NC(=O)Nc2ccc3c(c2)C(=O)N([C@@H](C)CO)C[C@H](C)[C@H](CN(C)Cc2ccc(C(F)(F)F)cc2)OCCCC[C@H](C)O3)cc1`, the inhibition is 55.7% (active).

(Values after PubChem BioAssay AID651610 (Broad Institute, 2012).)
